Compound activity: PubChem, several laboratories
A selection: hits, their analogues and other compounds. The true share with any hit is near 4.3%.
MITF TRPM1 HTS – increases MITF-driven TRPM1 promoter luciferase signal; activation, % at 12.5 µM; SK-MEL-5 TRPM1-promoter luciferase, 24 h; % of positive control, neutral wells = 0; actives 0.75% (n = 300,000);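 active means mean activation of at least 80% with every replicate also reaching 80%; inconclusive means mean reaches 80% but some replicate falls short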;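 further: 0% = neutral control wells and 100% = parthenolide positive control wells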
Wnt act – activates Wnt/beta-catenin signaling in a reporter cell assay; activation, % at 9.35 µM; activator, plate reader; actives 1.2% (n = 300,000); AID 743398; in the data active means activation above about 30%, passing the limit was not always enough; inconclusive means no clear call, values can overlap the other calls;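 further: 0% = neutral control wells and 100% = positive control wells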
MLL AF4-AF9 inh – blocks AF4 peptide binding to human AF9; P42568; AlphaScreen, biotin-AF4 peptide binding to FLAG-AF9; inhibition, % at 10 µM; actives 0.47% (n = 350,000); AID 651704;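 active means every replicate reaching a set inhibition limit, whatever the replicate mean, cut at about 25% in these data; inconclusive means mean inhibition reaches that limit but some replicates miss it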;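 further: 0% = plate neutral control median and 100% = total signal loss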
esBAF inh – inhibitors of esBAF chromatin remodeling in mouse ES cells; Bmi1-luciferase knock-in reporter, 24 h; 100% = twice the neutral-well signal; reporter increase, % at 12.5 µM; actives 2% (n = 350,000); AID 602393; in the data active means activation above about 40%; inconclusive means no clear call, values can overlap the other calls;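 further: 0% = median of the plate's neutral control wells and 100% = double that signal; a rise in the Bmi1 reporter signal indicates esBAF inhibition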
FGF22 binding – binders of recombinant human FGF22 by thermal shift | SYPRO orange fluorescence; percent of sucrose octasulfate shift, DMSO zero | Q9HCT0 | actives 1.5% (n = 340,000) | activity (Tm shift, normalised), % at 9.99 µM;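 active means mean Tm shift, scaled 0 neutral to 100 positive control, at about 1.3% or above, every replicate too, limit read from the data; inconclusive means no clear call, values can overlap the other calls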
Target sequence (Q9HCT0 whole entry, looked up): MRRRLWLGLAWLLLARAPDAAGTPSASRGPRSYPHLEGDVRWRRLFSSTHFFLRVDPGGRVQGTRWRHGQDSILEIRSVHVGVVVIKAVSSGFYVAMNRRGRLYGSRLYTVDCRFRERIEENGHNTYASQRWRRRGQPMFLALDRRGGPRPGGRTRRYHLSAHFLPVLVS
SMARCA2 act – SMARCA2 function activation, primary screen; actives 1% (n = 370,000); activation, % at 9.1 µM; MG213 cells, MMTV-luciferase reporter, dexamethasone, overnight; AID 652017; in the data active means activation above about 7.8%;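 further: 0% = vehicle wells and 100% = reference activator wells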
The depositor's hits bear a star; ? = inconclusive; . = no result given.

SMILES	MITF TRPM1 HTS	Wnt act	MLL AF4-AF9 inh	esBAF inh	FGF22 binding	SMARCA2 act
Cc1ccc(-c2csc(C(O)c3ccc(F)cc3)n2)cc1C (stereo unspecified)	.	26	0	24	0	2
CCCCCCCCCCCCCCCC[n+]1cccc2ccccc21	-102	-12	26*	.	1	-11
CCS(=O)(=O)N[C@H]1CC[C@H](CC(=O)Nc2ccc(-c3ccccc3)cc2)O[C@H]1CO	.	.	-14	7	0	.
O=C(N1CCOCC1)N1CCN(c2nc(-c3ccccc3)cs2)CC1	16	.	.	17	.	6
O=C(CSCc1ccc(Cl)cc1)Nc1cc([N+](=O)[O-])ccc1O	6	1	1	.	.	-3
CCOC(=O)CC(=O)COc1nc2cc3c(nc2o1)CCCC3	.	0	-6	59*	0	4
O=C(O)c1ccccc1NC(=O)c1cc(-c2ccccc2)nc2ccccc12	-5	-2	-4	-9	3.9*	-2
Cc1ccccc1S(=O)(=O)N1C[C@H](O)COC[C@@H]2O[C@@H](CC(=O)N3CCOCC3)CC[C@H]21	.	.	-1	3	0	.
O=C(Nc1ccc(-c2nc3ccccc3[nH]2)cc1)C1CCCO1 (stereo unspecified)	-8	5	1	-16	8.6*	6
COc1cccc(-c2ccc3c(c2)[C@H]2[C@H](CCN2C(=O)c2ccccn2)[C@H](CO)N3)c1	.	.	-7	45*	0	.
C[C@@H]1CCCCO[C@@H](CN(C)Cc2ccccc2)[C@H](C)CN([C@H](C)CO)C(=O)c2cc(NC(=O)Nc3ccc4c(c3)OCO4)ccc2O1	.	.	31*	1	-1	.
COc1ccc(C(=O)N2CCCC(c3ccccc3)C2)cc1 (stereo unspecified)	12	.	.	10	.	4
COc1ccccc1NC(=S)N1CCC(c2nc3cc(C)c(C)cc3[nH]2)CC1	-4	-3	-29	9	.	-2
Cc1ccc(NC(=O)c2nc[nH]c2C(=O)N(C)CCO)cc1	.	-2	-1	-3	0	-1
Cc1ccc(-n2cc(CNCCc3ncc(C)[nH]3)c(-c3ccc(F)cc3)n2)cc1	1	-1	28*	.	0	0
Oc1ccc(-c2nnc(-c3ccc(O)cc3)nn2)cc1	.	77*	.	13	.	5
Cc1cccc(NC(=O)COC(=O)c2cccc(S(=O)(=O)N3CCCCCC3)c2)c1	14	0	-1	0	0	-1
Nc1ccc(-n2nc3ccccc3n2)cc1	.	-1	-10	.	0	-6
Fc1cccc(/C=N/Nc2cc(N3CCOCC3)ncn2)c1	98*	26	2	26	.	1
C[C@@H]1CN([C@H](C)CO)C(=O)c2cc(NC(=O)CCN3CCOCC3)ccc2O[C@@H]1CN(C)C	.	.	0	-1	0	.
Cc1ccccc1NC(=O)C1Cc2ccccc2CN1C(=O)c1ccco1 (stereo unspecified)	30	10	-7	55*	0	7
N/C(=N\OC(=O)c1ccc2c(c1)OCO2)c1ccncc1	55	55*	-25	31	0	1
O=C(Nc1ccc(N2CCOCC2)cc1)c1cc(-c2ccncc2)nc2ccccc12	-2	-1	3	.	0	-2
CCNC(=O)C[C@H]1CC[C@H]2[C@H](COc3ccc(NC(=O)Nc4ccccc4C)cc3C(=O)N2C)O1	.	.	-1	1	0	.
COCC(=O)N(C)C[C@H]1Oc2cc(-c3cccnc3)ccc2S(=O)(=O)N([C@@H](C)CO)C[C@H]1C	.	.	2	2	0	.
SMILES	MITF TRPM1 HTS	Wnt act	MLL AF4-AF9 inh	esBAF inh	FGF22 binding	SMARCA2 act
N#Cc1c(SCC(=O)Nc2ccc(Cl)cc2Cl)sc2c(O)cc(=O)[nH]c12	11	1	-13	-4	0	7.8*
C[C@H](CO)N1C[C@H](C)[C@@H](CN(C)C(=O)C2CC2)Oc2ncc(C#CCc3ccccc3)cc2C1=O	.	.	-12	-4	0	.
CCc1ccccc1NC(=O)c1cccc(NC(=O)/C=C/c2ccco2)c1	2	110*	.	.	.	-2
C[C@@H]1CN([C@@H](C)CO)C(=O)Cc2cc(NC(=O)Nc3ccc(F)cc3)ccc2O[C@H]1CN(C)C(=O)Nc1ccc(C(F)(F)F)cc1	.	.	.	-2	1	.
CO[C@H]1CN(C)C(=O)c2ccc(NC(=O)Nc3ccc(Cl)cc3)cc2OC[C@@H](C)N(C(=O)Nc2c(C)noc2C)C[C@@H]1C	.	.	4	-3	0	.
CCOC(=O)c1ccc(Nc2cnc3ccccc3n2)cc1	?	34*	-2	.	0	1
O=c1sc(Nc2ccccc2)nc2ccsc12	74	.	.	82*	.	7
CO[C@H]1CN(C)C(=O)c2cc(NC(=O)NC3CCCCC3)ccc2OC[C@@H](C)N(CC2CCOCC2)C[C@H]1C	.	.	-18	7	0	.
C=CCNC(=O)CCc1nnc(C2(c3ccc(Cl)cc3)CCC2)o1	60	28	-1	.	0	4
COc1cc(C(=O)N/N=c2/sc3ccccc3n2C)cc(OC)c1OC	-11	0	-3	.	0	1
CCOC(=O)c1c(-c2ccccc2)nc2ccc(C)cn12	43	47*	.	47*	.	5
CN(C(=O)C1CCN(S(=O)(=O)c2ccccc2[N+](=O)[O-])CC1)C1CCCCC1	-2	-4	3	-8	44*	4
COCC(=O)N1[C@H](CO)[C@@H](c2ccccc2C2=CCCCC2)[C@@H]1C#N	.	.	0	.	.	.
C[C@H]1CCCCO[C@H](CN(C)Cc2ccncc2)[C@@H](C)CN([C@@H](C)CO)C(=O)c2cc(NS(C)(=O)=O)ccc2O1	.	.	-4	5	0	.
O=C(COc1ccccc1)Nc1cccc(-c2ccc(N3CCOCC3)nn2)c1	86*	?	1	-7	0	4
CC(=O)c1ccc(NC(=O)CN2CCCC2)cc1	.	2	0	50*	0	4
C[C@H]1CN([C@@H](C)CO)C(=O)c2cccc(NS(=O)(=O)c3cccs3)c2O[C@H]1CN(C)Cc1ccc(C(F)(F)F)cc1	.	.	-1	-6	0	.
CC=Cc1ccc2n(c1=O)C[C@H]1N[C@@H]2[C@@H](C(=O)NCCc2ccccc2)[C@@H]1CO (mixture of isomers)	.	.	-1	7	0	.
COc1ccc(NC(=S)c2ccncc2)cc1	-7	9	.	.	.	-5
Cc1ccccc1Cn1nnc(-c2ccc3c(c2)OCO3)n1	70	.	.	51*	.	2
CC(C)C(=O)N=c1sc2cccc(F)c2n1C	15	-2	1	2	0	7
Cc1cccc(N2CCN(c3nc4nonc4nc3N3CCSCC3)CC2)n1	9	-1	15	3	-1	1
O=C(Nc1ccccc1N1CCOCC1)c1ccc2ccccc2n1	.	40*	.	59*	.	6
